In experiment [1] the target is Peroxisome proliferator-activated receptor gamma (Homo sapiens) (UniProt P37231). The experiment can be described thus: OT_PPARg_PPARgSRC1_0480: Odyssey Thera (OT) 8-hour Protein-Complementation Assay for Peroxisome Proliferator-activated Receptor Gamma / SRC-1 Co-activator (AID 2283387; active = hit-call score of the fitted dose curve at least 0.9, where 1 is the maximum;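 also: nuclear to cytoplasmic split Venus YFP fluorescence ratio reporting PPARg SRC-1 interaction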). In outline:
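Protein-fragment complementation in HEK293T: Venus YFP halves (residues 1-158, 159-239, mutated to IFP1/IFP2) fused to PPARg/SRC-1. 8 h exposure; N/C ratio at 488 nm; DMSO negative control.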

Experiment [2] has the same target. The experiment can be described thus: OT_PPARg_PPARgSRC1_1440: Odyssey Thera (OT) 24-hour Protein-Complementation Assay for Peroxisome Proliferator-activated Receptor Gamma/ SRC-1 Co-activator (AID 2283388; active = hit-call score of the fitted dose curve at least 0.9, where 1 is the maximum;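 also: nuclear to cytoplasmic ratio of reconstituted Venus YFP fluorescence in fixed imaged cells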). In outline: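 Protein-fragment complementation between PPARg and coactivator SRC-1 was measured by fluorescence imaging in transiently transfected HEK293T cells after 24 h treatment. Signal was quantified as N/C ratio in the 488 nm channel, with DMSO as negative control.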

In experiment [3] the target is Retinoic acid receptor RXR-alpha (Homo sapiens) (UniProt P19793). Kind of experiment: OT_NURR1_NURR1RXRa_1440: Odyssey Thera (OT) 24-hour HEK293T Protein Complementation Assay for Nurr1/retinoid X receptor (RXR) (AID 2283386; active = hit-call score of the fitted dose curve at least 0.9, where 1 is the maximum). In outline:
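Fluorescence PCA read-out; HEK293T; 24 h post-dose; bait/prey fused to reporter fragments; gain-of-signal fit vs DMSO negative control.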

Experiment [4] in a line: CEETOX_H295R_11DCORT: CeeTox H295R High-throughput Steroidogenesis Assay for 11-Deoxycortisol (11DCORT) (AID 2283432).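 Also: 11-deoxycortisol secreted into the medium measured by LC-MS/MS.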 Conditions: actives raise or lower the signal. In outline: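 Adrenal carcinoma line H295R, run per OECD 456 with minor changes, was forskolin-stimulated (10 uM, 48 h) before a 48 h chemical exposure at 0.1% DMSO. Secreted 11-deoxycortisol was quantified by HPLC-MS/MS.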

Experiment [5] in a line: CEETOX_H295R_OHPREG: CeeTox H295R High-throughput Steroidogenesis Assay for OH-Pregnenolone (OHPREG) (AID 2283434). Conditions: actives raise or lower the signal. In a few lines:
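Secreted 17alpha-hydroxypregnenolone measured by HPLC-MS/MS after liquid-liquid extraction. Human adrenal H295R cells received 48 h forskolin (10 uM) stimulation before 48 h chemical exposure at 0.1% final DMSO; MTT viability in same wells; bidirectional fit against DMSO.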

Experiment [6] can be described thus: CEETOX_H295R_CORTIC: CeeTox H295R High-throughput Steroidogenesis Assay for Corticosterone (CORTIC) (AID 2283437). The following applies: actives raise or lower the signal. In outline: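 Medium corticosterone was quantified by tandem mass spectrometry following 48 hours of chemical exposure (0.1% DMSO) in human H295R cells previously stimulated 48 hours with 10 uM forskolin. Viability checked by MTT; chemicals diluted and retested when viability fell below 70%.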

A short description of experiment [7]: CEETOX_H295R_CORTISOL: CeeTox H295R High-throughput Steroidogenesis Assay for Cortisol (AID 2283438).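 Also: cortisol secreted into medium quantified by LC-MS/MS.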 The following applies: actives raise or lower the signal. In a few lines: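 Read-out: cortisol in culture medium by reverse-phase C18 HPLC with ESI-positive tandem MS, after MTBE liquid-liquid extraction. Cells: human adrenal H295R, forskolin-primed (10 uM, 48 h) before 48 h chemical exposure in 0.1% DMSO.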

Experiment [8] in a line: CEETOX_H295R_DOC: CeeTox H295R High-throughput Steroidogenesis Assay for DOC (AID 2283439). The following applies: actives raise or lower the signal. In a few lines: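 Human adrenocortical H295R cells, passages up to 10, received 10 uM forskolin for 48 h before chemical addition. After another 48 h exposure in 0.1% DMSO, secreted DOC was measured by LC-MS/MS, with gain or loss fitted against DMSO controls.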

Read-out in experiment [9]: Tumor necrosis factor receptor superfamily member 6 (Homo sapiens) (UniProt P25445)
Kind of experiment: LTEA_HepaRG_FAS: Life Technologies and Expression Analysis (LTEA) Assay for Fas cell surface death receptor (FAS) using HepaRG (AID 2283447). Conditions: mRNA level, 48 h; actives raise or lower the signal. In a few lines: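 FAS transcript level was measured by TaqMan qRT-PCR against three housekeeping genes after 48 h chemical exposure. Cells were HepaRG, 0.5% DMSO vehicle, with a top concentration of 100 uM and half-log dilutions over eight points, in duplicate.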

Read-out in experiment [10]: Fatty acid synthase (Homo sapiens) (UniProt P49327)
The experiment can be described thus: LTEA_HepaRG_FASN: Life Technologies and Expression Analysis (LTEA) Assay for Fatty Acid Synthase (FASN) using HepaRG (AID 2283448).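 As to AC50: differentiated human HepaRG liver cells in serum-free induction medium.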 The following applies: mRNA level, 48 h; actives raise or lower the signal. In a few lines:
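HepaRG, 48 h exposure, 8-pt half-log series top 100 uM, 0.5% DMSO vehicle, duplicates. Readout: FASN transcript by Fluidigm qRT-PCR; housekeeping-normalized; bidirectional curve fit vs DMSO baseline.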

Read-out in experiment [11]: Cyclin D2 (CCND2), CCND2 (gene 894)
Kind of experiment: LTEA_HepaRG_CCND2: Life Technologies and Expression Analysis (LTEA) Assay for Cyclin D2 (CCND2) using HepaRG (AID 2283449). The following applies: mRNA level, 48 h; actives raise or lower the signal. In a few lines: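 CCND2 transcript levels, quantified by qRT-PCR and normalised to three housekeeping genes, were fitted bidirectionally against 0.5% DMSO. HepaRG cultures were dosed 48 h in duplicate with an 8-point half-log series up to 100 uM.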

Read-out in experiment [12]: Cyclin Dependent Kinase Inhibitor 1A (CDKN1A), CDKN1A (gene 1026)
Kind of experiment: LTEA_HepaRG_CDKN1A: Life Technologies and Expression Analysis (LTEA) Assay for Cyclin Dependent Kinase Inhibitor 1A (CDKN1A) using HepaRG (AID 2283450). The following applies: mRNA level, 48 h; actives raise or lower the signal. In a few lines: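 Read-out is CDKN1A mRNA by TaqMan qRT-PCR, normalized to three housekeeping genes and fitted in both directions against the DMSO baseline. Human HepaRG cells were treated 48 h with test chemicals up to 100 uM in half-log steps, 0.5% DMSO.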

Read-out in experiment [13]: Cyclin D1 (CCND1), CCND1 (gene 595)
The experiment can be described thus: LTEA_HepaRG_CCND1: Life Technologies and Expression Analysis (LTEA) Assay for Cyclin D1 (CCND1) using HepaRG (AID 2283451). Conditions: mRNA level, 48 h; actives raise or lower the signal. In a few lines: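 HepaRG plated 48 h, medium switched to serum-free induction medium, chemicals added in duplicate (top 100 uM, half-log steps, 0.5% DMSO) for 48 h, cells lysed, RNA measured by TaqMan qRT-PCR.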

Read-out in experiment [14]: catalase (CAT), CAT (gene 847)
Kind of experiment: LTEA_HepaRG_CAT: Life Technologies and Expression Analysis (LTEA) Assay for catalase (CAT) using HepaRG (AID 2283452).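 As to AC50: TaqMan qRT-PCR signal normalized to ACTB GAPDH and POLR2A housekeeping genes.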 Conditions: mRNA level, 48 h; actives raise or lower the signal. In a few lines: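 Expression of CAT was quantified by TaqMan qRT-PCR with ACTB/GAPDH/POLR2A normalization after 48 h chemical exposure of HepaRG. Eight-point half-log series, top 100 uM, in 0.5% DMSO; gain or loss fitted against vehicle.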

Read-out in experiment [15]: flavin-containing dimethylaniline monooxygenases 3 (FMO3), FMO3 (gene 2328)
Kind of experiment: LTEA_HepaRG_FMO3: Life Technologies and Expression Analysis (LTEA) Assay for flavin-containing dimethylaniline monooxygenases 3 (FMO3) using HepaRG (AID 2283453). Conditions: mRNA level, 48 h; actives raise or lower the signal. In outline: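 Eight-point concentration-response in serum-free HepaRG cultures (top 100 uM, 0.5% DMSO, 48 h). Read-out: FMO3 mRNA level normalized to three endogenous control genes, fitted bidirectionally versus vehicle.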

Read-out in experiment [16]: Cytochrome P450 (CYP1A1), CYP1A1 (gene 1543)
Kind of experiment: LTEA_HepaRG_CYP1A1: Life Technologies and Expression Analysis (LTEA) Assay for Cytochrome P450 (CYP1A1) using HepaRG (AID 2283454). Conditions: mRNA level, 48 h; actives raise or lower the signal. In outline:
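HepaRG, 48 h post-plating switched to serum-free induction medium; 8-pt conc-response (top 100 uM, half-log, 0.5% DMSO), duplicates, 48 h. Lysis in RLT, TaqMan qRT-PCR for CYP1A1; gain or loss vs DMSO.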

Read-out in experiment [17]: CFLAR gene, CFLAR (gene 8837)
The experiment can be described thus: LTEA_HepaRG_CFLAR: Life Technologies and Expression Analysis (LTEA) Assay for CFLAR gene using HepaRG (AID 2283455). Conditions: mRNA level, 48 h; actives raise or lower the signal. In a few lines:
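Transcript level by qRT-PCR (normalized to ACTB, GAPDH and POLR2A) after 48 h chemical exposure of HepaRG cells, top concentration 100 uM with half-log steps, 0.5% DMSO vehicle, duplicates; fitted bidirectionally against DMSO baseline.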

Experiment [18] can be described thus: CEETOX_H295R_ESTRADIOL: CeeTox H295R High-throughput Steroidogenesis Assay for Estradiol (AID 2283440).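 Also: estradiol secreted into medium quantified by LC-MS/MS after dansyl derivatisation.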 The following applies: actives raise or lower the signal. In outline:
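Estradiol secreted into the medium was measured by tandem mass spectrometry after liquid-liquid extraction and dansylation. Human H295R cells had been forskolin-primed (10 uM, 48 h) before a 48 h chemical exposure with 0.1% DMSO.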

The nature of experiment [19]: CEETOX_H295R_PROG: CeeTox H295R High-throughput Steroidogenesis Assay for Progesterone (PROG) (AID 2283442). Conditions: actives raise or lower the signal. In outline: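 Steps: seed H295R cells and let them adhere overnight; prime 48 h with 10 uM forskolin; dose with compound in DMSO at 0.1% final for 48 h; extract medium steroids with MTBE; measure progesterone by LC-MS/MS. MTT viability was run in the same wells.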

Records with an inconclusive call do not appear. Where a structure was tested more than once in an assay, its records may differ in their call. Calls of active or inactive are those of the source. The calls were made as follows, unless noted: active = hit-call score of the fitted dose curve at least 0.9, where 1 is the maximum; inactive = score below 0.9.

Peroxisome proliferator-activated receptor gamma (Homo sapiens), sequence (P37231 whole entry, looked up, the tested form may be a part): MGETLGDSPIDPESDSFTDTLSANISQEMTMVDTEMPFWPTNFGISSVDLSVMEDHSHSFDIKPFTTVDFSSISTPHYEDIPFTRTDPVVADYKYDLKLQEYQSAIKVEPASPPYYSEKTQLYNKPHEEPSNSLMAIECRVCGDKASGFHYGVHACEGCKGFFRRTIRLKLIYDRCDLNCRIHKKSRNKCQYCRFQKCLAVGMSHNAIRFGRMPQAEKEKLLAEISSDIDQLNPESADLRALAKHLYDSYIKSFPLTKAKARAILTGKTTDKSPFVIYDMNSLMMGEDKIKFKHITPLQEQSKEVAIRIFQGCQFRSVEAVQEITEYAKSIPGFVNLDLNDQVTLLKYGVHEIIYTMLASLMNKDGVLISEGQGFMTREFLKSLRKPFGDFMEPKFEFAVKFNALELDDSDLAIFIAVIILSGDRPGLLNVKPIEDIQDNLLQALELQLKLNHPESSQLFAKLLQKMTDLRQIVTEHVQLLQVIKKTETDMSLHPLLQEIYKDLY
Fatty acid synthase (Homo sapiens), sequence (P49327 whole entry, looked up): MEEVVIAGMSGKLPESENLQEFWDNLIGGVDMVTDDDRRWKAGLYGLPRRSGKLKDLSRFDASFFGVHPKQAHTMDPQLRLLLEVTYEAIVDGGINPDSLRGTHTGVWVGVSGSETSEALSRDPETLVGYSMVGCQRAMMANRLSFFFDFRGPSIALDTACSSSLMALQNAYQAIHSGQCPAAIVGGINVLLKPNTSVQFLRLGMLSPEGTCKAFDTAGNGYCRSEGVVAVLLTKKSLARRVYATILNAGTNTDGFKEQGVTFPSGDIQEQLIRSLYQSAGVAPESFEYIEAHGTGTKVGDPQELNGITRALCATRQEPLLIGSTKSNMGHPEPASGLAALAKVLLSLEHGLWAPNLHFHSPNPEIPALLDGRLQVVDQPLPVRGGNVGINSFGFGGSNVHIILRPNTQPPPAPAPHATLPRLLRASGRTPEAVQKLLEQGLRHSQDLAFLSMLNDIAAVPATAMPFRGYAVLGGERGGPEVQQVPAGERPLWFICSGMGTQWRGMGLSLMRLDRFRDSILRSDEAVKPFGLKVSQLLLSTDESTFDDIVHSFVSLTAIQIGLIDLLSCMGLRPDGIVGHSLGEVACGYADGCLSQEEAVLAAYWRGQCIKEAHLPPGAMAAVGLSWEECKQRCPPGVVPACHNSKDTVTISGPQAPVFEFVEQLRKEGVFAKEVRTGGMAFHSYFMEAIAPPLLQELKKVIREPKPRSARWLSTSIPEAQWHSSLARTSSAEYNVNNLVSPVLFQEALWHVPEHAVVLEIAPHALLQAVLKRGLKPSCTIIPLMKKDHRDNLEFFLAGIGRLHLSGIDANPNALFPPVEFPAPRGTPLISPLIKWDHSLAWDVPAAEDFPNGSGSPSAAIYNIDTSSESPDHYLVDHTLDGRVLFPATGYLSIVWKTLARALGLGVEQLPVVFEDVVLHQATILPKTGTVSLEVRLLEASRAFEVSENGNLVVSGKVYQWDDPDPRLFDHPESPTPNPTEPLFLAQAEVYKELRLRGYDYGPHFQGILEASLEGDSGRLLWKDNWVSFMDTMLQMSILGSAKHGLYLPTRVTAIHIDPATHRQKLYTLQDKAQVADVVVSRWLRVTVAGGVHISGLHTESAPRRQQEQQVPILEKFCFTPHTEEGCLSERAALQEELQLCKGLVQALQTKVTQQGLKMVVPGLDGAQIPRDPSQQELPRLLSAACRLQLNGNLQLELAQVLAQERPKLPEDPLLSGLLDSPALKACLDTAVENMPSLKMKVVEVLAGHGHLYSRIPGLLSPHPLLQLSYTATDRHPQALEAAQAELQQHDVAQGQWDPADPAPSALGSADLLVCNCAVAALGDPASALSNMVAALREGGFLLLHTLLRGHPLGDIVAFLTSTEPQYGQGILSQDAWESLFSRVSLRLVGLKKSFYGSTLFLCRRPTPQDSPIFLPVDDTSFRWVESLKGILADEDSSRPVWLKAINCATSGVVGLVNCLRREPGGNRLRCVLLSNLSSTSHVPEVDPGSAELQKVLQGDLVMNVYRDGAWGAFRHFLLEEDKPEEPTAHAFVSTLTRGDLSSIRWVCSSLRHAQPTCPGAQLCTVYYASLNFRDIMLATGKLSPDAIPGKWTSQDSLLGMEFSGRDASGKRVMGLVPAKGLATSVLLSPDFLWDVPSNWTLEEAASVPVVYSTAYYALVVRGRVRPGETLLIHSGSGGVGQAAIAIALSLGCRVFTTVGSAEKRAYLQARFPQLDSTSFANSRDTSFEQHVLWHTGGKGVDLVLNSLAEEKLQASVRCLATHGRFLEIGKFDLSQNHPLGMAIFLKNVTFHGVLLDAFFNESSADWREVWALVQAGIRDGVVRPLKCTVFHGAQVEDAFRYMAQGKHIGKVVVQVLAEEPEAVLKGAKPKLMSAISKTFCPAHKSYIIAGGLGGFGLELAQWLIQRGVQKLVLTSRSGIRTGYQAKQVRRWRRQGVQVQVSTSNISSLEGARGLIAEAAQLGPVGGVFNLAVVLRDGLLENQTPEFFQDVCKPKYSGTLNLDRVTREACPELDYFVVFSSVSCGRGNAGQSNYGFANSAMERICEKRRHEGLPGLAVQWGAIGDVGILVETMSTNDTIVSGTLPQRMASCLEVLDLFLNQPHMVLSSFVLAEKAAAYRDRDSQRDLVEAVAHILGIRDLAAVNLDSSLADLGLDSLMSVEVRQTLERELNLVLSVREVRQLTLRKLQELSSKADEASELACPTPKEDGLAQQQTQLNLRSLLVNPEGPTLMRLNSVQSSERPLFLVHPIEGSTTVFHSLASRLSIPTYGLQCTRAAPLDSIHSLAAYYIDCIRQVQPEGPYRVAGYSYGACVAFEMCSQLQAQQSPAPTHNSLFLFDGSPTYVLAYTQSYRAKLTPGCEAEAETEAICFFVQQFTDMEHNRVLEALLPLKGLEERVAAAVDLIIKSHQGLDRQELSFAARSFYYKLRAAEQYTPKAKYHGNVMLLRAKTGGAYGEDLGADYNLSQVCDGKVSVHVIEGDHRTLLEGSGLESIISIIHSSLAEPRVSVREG
Retinoic acid receptor RXR-alpha (Homo sapiens), sequence (P19793 whole entry, looked up, the tested form may be a part): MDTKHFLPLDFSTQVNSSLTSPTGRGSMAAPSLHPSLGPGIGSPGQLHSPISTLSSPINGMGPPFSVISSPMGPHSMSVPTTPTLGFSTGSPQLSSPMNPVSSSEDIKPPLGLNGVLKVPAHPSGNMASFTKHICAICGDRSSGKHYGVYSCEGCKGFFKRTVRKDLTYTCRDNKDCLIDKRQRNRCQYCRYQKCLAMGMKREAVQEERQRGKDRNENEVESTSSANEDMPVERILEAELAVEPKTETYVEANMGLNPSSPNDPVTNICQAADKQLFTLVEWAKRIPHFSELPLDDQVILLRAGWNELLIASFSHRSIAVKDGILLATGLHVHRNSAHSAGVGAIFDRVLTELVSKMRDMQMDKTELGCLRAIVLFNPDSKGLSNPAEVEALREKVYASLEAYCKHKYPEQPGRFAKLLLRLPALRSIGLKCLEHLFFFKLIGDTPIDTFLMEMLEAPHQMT

For `CCCCCCCCSC(=O)Oc1cc(Cl)nnc1-c1ccccc1`, the compound was called inactive in [1] and in [2].

The term AC50 denotes the midpoint of the concentration-response curve, whichever way the signal moves. As for `Oc1ccc(-c2ccccc2)cc1`, the AC50 in experiment [3] is 50 µM (active); in experiment [4], 87.6 µM (active); in experiment [5], 74.2 µM (active); in [6], 14 µM (active). For the same compound, the compound was called inactive in [1], in experiment [2], in [7] and in experiment [8].

As to `O=c1[nH]c(=O)[nH]c(=O)[nH]1`, the call in experiment [3], in experiment [1], in experiment [2], in [9], in experiment [10] and in [11] was inactive. Further, the compound was called inactive in [12], in experiment [13], in experiment [14], in experiment [15], in experiment [16] and in experiment [17].

Turning to `O=C(OC1CCCCC1)c1ccccc1C(=O)OC1CCCCC1`, the compound was called inactive in [1] and in experiment [2].

As for `Cc1ccccc1C(=O)Nc1cccc(OC(C)C)c1`, the call in experiment [1] and in experiment [2] was inactive.

Regarding `ClC1(Cl)C2(Cl)C3(Cl)C4(Cl)C(Cl)(Cl)C5(Cl)C3(Cl)C1(Cl)C5(Cl)C24Cl` (stereo not drawn), the compound was classed as inactive in experiment [3], in [1], in [2], in [9], in experiment [11] and in [12]. In addition, the outcome in [13], in [14], in experiment [15] and in [17] was inactive. Moreover, the values for the AC50 in experiment [10] and in experiment [16] were 3.24 µM (active) and 23.3 µM (active), respectively.

`COP(=S)(OC)Oc1ccc(Sc2ccc(OP(=S)(OC)OC)cc2)cc1`: the compound was classed as inactive in [1] and in [2].

Turning to `NNC(=S)NN`, the compound was called inactive in experiment [3], in experiment [1], in experiment [2] and in experiment [18]. The AC50 in experiment [5] and in [19] was 50 µM (active) throughout.

As to `CC(C)c1cccc(C(C)C)c1O`, the compound was called inactive in experiment [3] and in experiment [2].

As to `C[C@]12CC[C@H](O)CC1=CC[C@@H]1[C@@H]2CC[C@]2(C)C(=O)CC[C@@H]12`, the compound was called inactive in experiment [3], in experiment [2], in experiment [6], in [8], in experiment [18] and in experiment [19]. The AC50 in experiment [4] is 41.1 µM (active); in experiment [5], 14.1 µM (active); in experiment [7], 7.72 µM (active).

For `OCc1ccco1`, the compound was called inactive in experiment [1] and in experiment [2].

In the case of `O=C(O)C(Cl)(Cl)Cl`, the compound was called inactive in experiment [3], in experiment [1], in experiment [2], in [9], in experiment [10] and in experiment [11]. For the same compound, the outcome in experiment [12], in experiment [13], in [14], in [15], in experiment [16] and in experiment [17] was inactive. For the same compound, the figures for the AC50 in [14] and in experiment [16] were 0.207 µM (active) and 50 µM (active), respectively.

(Values after PubChem BioAssay (EPA / NIEHS).)
